From PubChem BioAssay
The list is not random: actives were taken first. Their share in the collection is about 19%.
Giardia killer: Giardia lamblia killing; 340,000 compounds, 0.15% hits; activity change, % at 7.66 µM, hits read low; Giardia lamblia trophozoite viability; in the data active = activity change below about -80%; inconclusive = between about -30% and that limit;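 note: parasites exposed to compound for two days anaerobically before the ATP read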
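Anaerobic 48 hrs incubation at 37 deg C of 100 trophozoites/well with test compounds; ATPLite 1-Step luminescence, 15-30 min RT, reports cellular ATP as viability.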
IL-1B inflam inh: blocks inflammasome-driven IL-1 beta release | THP-1 LPS/ATP IL-1B secretion, AlphaLISA, 16 h; hits give low values | activity change, % at 57.5 µM | 360,000 compounds, 4.7% hits; in the data active = activity change below about -50%; inconclusive = mostly about -30% to -49%
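THP-1 cells pretreated 1 hr with compounds (up to 57.5 uM final), then stimulated with LPS (250 ng/mL final) plus ATP (1.25 mM final); secreted IL-1B measured by AlphaLISA after 16 hr, decreased signal indicating inhibition.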
TDP1 cell noCPT: qHTS for Inhibitors of human tyrosyl-DNA phosphodiesterase 1 (TDP1): qHTS in cells in absence of CPT. 420,000 compounds, 15% hits. AID 686978, 2013. DT40 Tdp1-/- hTDP1 cells, no CPT, ATP luminescence, 48 h. Potency, µM (highest dose often 46.2 µM), for the others: top-dose activity change, negative = growth inhibition, usual class: inhibitors; note: potency is the fitted concentration of half-maximal effect; nearly all actives have a fitted effect of over 55% in size
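Stably hTDP1-transfected Tdp1-null chicken DT40 cells were treated with library compounds minus camptothecin and grown for at least 48 hr at 37 °C, after which cellular ATP was quantified by luminescence.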
TDP1 block: inhibitors of human tyrosyl-DNA phosphodiesterase TDP1; recombinant TDP1, AlphaScreen DNA substrate cleavage; 350,000 compounds, 0.28% hits; Potency, µM (top dose mostly 130 µM), inactives show at the highest dose activity change, negative = inhibition, most hits filed as inhibitors; Q9NUW8; note: potency is the fitted concentration of half-maximal effect; nearly all actives have a fitted effect of over 40% in size
Target sequence (Q9NUW8 whole entry, looked up): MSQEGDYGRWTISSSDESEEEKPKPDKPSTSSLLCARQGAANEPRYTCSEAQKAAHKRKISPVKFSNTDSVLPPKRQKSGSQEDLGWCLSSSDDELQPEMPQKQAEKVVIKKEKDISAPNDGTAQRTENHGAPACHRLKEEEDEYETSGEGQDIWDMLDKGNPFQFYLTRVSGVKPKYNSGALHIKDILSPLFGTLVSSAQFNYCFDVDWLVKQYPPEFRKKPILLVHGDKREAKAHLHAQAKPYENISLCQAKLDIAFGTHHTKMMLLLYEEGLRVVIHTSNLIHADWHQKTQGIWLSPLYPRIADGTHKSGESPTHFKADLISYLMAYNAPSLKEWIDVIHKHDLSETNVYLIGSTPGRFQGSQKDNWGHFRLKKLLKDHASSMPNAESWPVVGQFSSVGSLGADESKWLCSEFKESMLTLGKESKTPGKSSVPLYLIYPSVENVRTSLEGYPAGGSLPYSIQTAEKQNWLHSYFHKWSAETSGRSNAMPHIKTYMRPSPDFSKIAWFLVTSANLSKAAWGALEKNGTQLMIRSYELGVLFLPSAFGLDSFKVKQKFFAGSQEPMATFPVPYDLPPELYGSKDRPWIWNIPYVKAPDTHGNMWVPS
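Compounds were preincubated with Tdp1 (1 nM final) for 15 min at room temperature before substrate (15 nM final) started a 5 min reaction; beads (10 ug/ml final) were then added for 10 min before AlphaScreen detection.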
ELG1 repair inh: ELG1-dependent DNA repair inhibition. Potency, µM (titrated, usually from 46.1 µM), for inactives: top-dose activity change, negative = inhibition, hits mostly inhibitors. HEK293T ELG1-luciferase reporter, luminescence, 16 h; DNA damage induced by 5-fluorouridine. 330,000 compounds, 2.3% hits; note: potency is the fitted concentration of half-maximal effect; nearly all actives have a fitted effect of over 55% in size
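In this reporter screen, reduction of luminescence relative to DMSO vehicle indicated activity. Compounds and 5-fluorouridine were added together to 2,000 cells per well, incubated for 16 hr at 37 °C, then developed with ONE-Glo.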
DT40 TDP1 CPT: DT40-hTDP1 cell growth loss with CPT; Potency, µM (series often up to 46.2 µM), for inactives: top-dose activity change, negative = growth inhibition, most hits filed as inhibitors; chicken DT40 Tdp1-/-;hTDP1 cells + 20 nM CPT, ATP luminescence, 48 h; 420,000 compounds, 12% hits; note: potency is the fitted concentration of half-maximal effect; nearly all actives have a fitted effect of over 55% in size
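Chicken DT40 Tdp1-/- cells stably complemented with human TDP1 were seeded at 400 cells/well in medium containing 20 nM camptothecin, exposed to pin-transferred compounds, and grown at 37 °C for at least 48 hr. Viability was read as ATP luminescence.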
An asterisk follows results filed as active; ? = inconclusive; nt = not tested or not shown; [ ] = remark or other dose. Unless noted, calls come from the whole dose curve; as a rule, active = well fitted curve in the direction sought with a large enough effect; inconclusive = small, poorly fitted or top-dose-only effect, or another doubt; inactive = no such curve, though single readings can be large; an effect the other way counts as inactive or inconclusive. % is set by controls: 0 for no effect and ±100 for the full control effect.

SMILES	Giardia killer	IL-1B inflam inh	TDP1 cell noCPT	TDP1 block	ELG1 repair inh	DT40 TDP1 CPT
NC(=O)N=Nc1c2[nH]c3ccccc3nc-2c2ccccc12	1.1	-88.9*	8.2µM*	nt	?	16.4µM*
N#Cc1cnn(-c2cc(Cl)ccc2Cl)c1N	nt	9.6	-17.6%	nt	nt	-9.1%
Cc1ccc(CC(=O)N2CCN(c3ccc([N+](=O)[O-])cc3)CC2)cc1	-13.7	nt	7.31µM*	nt	-21.8%	?
CC(C)CC(=O)NC(Nc1ccc([N+](=O)[O-])cc1)C(Cl)(Cl)Cl (centres undefined)	-2.0	6.7	23.1µM*	3.2%	?	18.4µM*
COC(=O)c1ccc(CN2CCC(Oc3cccc(C(=O)N4CCCC4)c3)CC2)cc1	8.1	-3.3	?	nt	nt	?
O=C1/C(=C\c2ccc(-c3ccccc3[N+](=O)[O-])o2)C(c2ccccc2)=NN1c1ccccc1	-11.3	-8.1	-15.7%	11.7%	?	-9.5%
COc1ccc(-n2nc(C(=O)O)cc2-c2ccccc2)cc1	30.2	2.1	13.5%	nt	0.8%	-1.0%
Cc1onc(-c2ccccc2)c1C(=O)N1CCCCCC1	-11.4	-0.1	2.9%	1.1%	5.5%	-7.7%
CCOC(=O)N1CCN(S(=O)(=O)c2ccc(F)c(C(=O)Nc3ccc(C)c(Cl)c3)c2)CC1	-10.1	-69.7*	20.6µM*	0.0%	?	16.4µM*
O=C(C1CCN(Cc2ccc(Cl)cc2)CC1)N1CCN(C(c2ccccc2)c2ccccc2)CC1	-22.3	-53.0*	11.6µM*	0.0%	-10.1%	?
O=C(CCS(=O)(=O)c1ccccc1)Nc1nc(-c2ccccn2)cs1	?	-7.1	13µM*	nt	nt	18.4µM*
N=C(N)N1CCN(Cc2ccccc2)CC1	nt	nt	nt	2.7%	11.0%	nt
CC(=O)N1CCc2c(sc3c2c(=O)n(CCc2ccccc2)c(=O)n3Cc2ccccc2C)C1	nt	nt	16.4µM*	3.9%	nt	14.6µM*
COc1ccc(N(Cc2cc(=O)[nH]c3ccccc23)C(=O)CCl)cc1	-19.2	-98.2*	2.06µM*	nt	?	2.06µM*
C/C(=N\NC(=O)c1ccccc1NC(=O)c1ccc(Cl)cc1)c1ccncc1	-96.4*	34.5	1.16µM*	2.5%	?	0.92µM*
CCC(C)(c1nnnn1-c1c(C)cccc1C)N(N=O)c1cccc(C(F)(F)F)c1 (centres undefined)	9.3	13.9	20.6µM*	2.8%	-1.6%	25.9µM*
CCOc1ccc(-c2cc3nc(C4CCN(C(=O)OC(C)(C)C)CC4)c(C(=O)Nc4cc(OC)ccc4OC)cn3n2)cc1	nt	nt	?	3.8%	nt	?
CCc1nc2nc(C)cc(Nc3ccc(OC)cc3OC)n2n1	nt	nt	-20.7%	0.0%[12.3 µM]	nt	-11.2%
NC(=O)Cn1c(S(=O)(=O)Cc2ccccc2)nc2ccccc21	0.9	21.1	19.8%	nt	nt	-8.7%
CCOc1ccc(N2CC(C(=O)Nc3nnc(Cc4ccc(OC)cc4)s3)CC2=O)cc1 (centres undefined)	-15.7	23.3	-14.2%	4.3%	0.6%	0.3%
COc1ccc(OC)c(CCNC(=O)Cn2ccc3cc(S(=O)(=O)N4CCCCC4)ccc32)c1	nt	nt	7.31µM*	2.8%	nt	?
O=c1[nH]c2ccccc2nc1-c1ccccc1	-28.1	20.4	-0.6%	0.0%	?	19.8%
CCCOc1ccc(NC(=O)CC2C(=O)N(c3cccc(OC)c3)C(=O)N2Cc2cccs2)cc1 (centres undefined)	nt	nt	20.6µM*	0.0%	nt	?
